PubChem BioAssay (NCATS)
Results filed as inconclusive are left out. Entries that show only a call come without a potency. Activity calls are given as the source filed them. Calls follow the shape of the dose curve; as a rule, active = well fitted cell-killing curve with a large enough effect; inconclusive = small, poorly fitted or top-dose-only effect; inactive = no such curve, though single readings can be large or run the other way.

Test: qHTS of pediatric cancer cell lines to identify multiple opportunities for drug repurposing: Primary screen for LAN-5 cells (AID 1347100)
Details: LAN-5 neuroblastoma viability, CellTiter-Glo luminescence, 48 h; series mostly up to 46 µM
Source text: Drug repurposing or repositioning has been offered as a strategy for drug development in oncology programs. This approach has special potential for childhood cancers and other rare or orphan diseases, where the expected return on new drug development has been a disincentive to pharmaceuticals.
In this project we exploit the poly-pharmacology of drugs to discover new indications via phenotypic screening of a panel of 19 well-characterized cell lines derived from solid tumors seen in children and adolescents. The goal is to identify approved drugs with previously unrecognized anticancer properties that has the potential to reveal new mechanisms and biological processes involved in carcinogenesis or drug resistance. We employed a titration-based paradigm (quantitative high-throughput screening or qHTS), where all compounds were tested at multiple concentrations for their effect on cell viability. Concentration-response curves (CRCs) were derived directly from the primary screen, and both potency and efficacy values were used to identify compounds with robust bioactivity profiles. We screened the NIH Chemical Genomics Center (NCGC) Pharmaceutical Collection (NPC) and Mechanism Interrogation Plate (MIPE) small molecule collections of approved and investigational compounds against these cell lines; and measured metabolically active cells after 48 hours of compound treatment as a proxy for cell viability.
Assay Submitter: Nathalia J. Martinez, National Center for Advancing Translational Sciences, National Institutes of Health, Rockville, MD, USA; email: natalia.martinez@nih.gov
[1] Shen, M et al. Quantitative high-throughput phenotypic screening of pediatric cancer cell lines identifies multiple opportunities for drug repurposing. Oncotarget 2017 Dec 19;9(4):4758-4772. PMID 29435139.
The cells were obtained from University of North Carolina (UNC), Pediatric Preclinical Testing Program (PPT), and Coriell Institute (CI).
qHTS cell viability assay:
Cells were assayed in growth media at a density of 500-1,000 cells/well. Five microliters of cells were dispensed into 1,536-well, white, solid-bottom, TC-treated plates (Greiner Bio One) using a multidrop dispenser and incubated at 37 degrees C, 5% CO2, under a humidified atmosphere for 5 hours. Twenty-three nanoliters of compounds and controls (neutral control DMSO or positive control bortezomib at final concentration of 2.3 µM) were subsequently transferred by Kalypsys pintool. For primary screens, the MIPE collection was tested at 11-point dilutions (final concentrations range from 0.78 nM to 46 µM) and the NPC collection at 8-point dilutions (final concentrations range from 0.59 nM to 46 µM). Compounds tested in follow-up screens were assayed at 11-point dilutions. Cells were incubated for 48 hours, followed by addition of 3 µL of CellTiter-Glo (Promega). After a 15 min incubation at room temperature, samples were analyzed for luminescence intensity using a ViewLux High-throughput CCD imager equipped with clear filters.

Compound	Potency	activity change, negative = cytotoxic
Cc1c(Cl)cccc1Nc1ccccc1C(=O)O	inactive	–
CCOc1ccc2ccccc2c1C(=O)N[C@@H]1C(=O)N2[C@@H]1SC(C)(C)[C@@H]2C(=O)O	inactive	–
CCCCN(CCCC)CCCOC(=O)c1ccc(N)cc1	inactive	–
Nc1ccc(S(=O)(=O)Nc2nccs2)cc1	inactive	–
CC(COc1ccccc1)NC(C)C(O)c1ccc(O)cc1 (stereo not given)	inactive	–
C[C@@H]1C[C@H]2[C@@H]3C[C@H](F)C4=CC(=O)C=C[C@]4(C)[C@@]3(F)[C@@H](O)C[C@]2(C)[C@@]1(O)C(=O)CO	inactive	–
CC(O)COc1ccccc1 (stereo not given)	inactive	–
CC1=C(CC(=O)O)c2cc(F)ccc2/C1=C\c1ccc(S(C)(=O)=O)cc1	inactive	–
CC(=O)c1ccc2c(c1)N(CCCN(C)C)c1ccccc1S2	inactive	–
CC(C)c1c(C(=O)Nc2ccccc2)c(-c2ccccc2)c(-c2ccc(F)cc2)n1CC[C@@H](O)C[C@@H](O)CC(=O)O	inactive	–
NC1CCN(c2cccc(Cl)n2)CC1	inactive	–
NCCNCCNCCNCCN	–	-15.5% [at 9.22 µM] (inactive)
[Cl][In]([Cl])[Cl]	inactive	–
NS(=O)(=O)c1cc2c(cc1C(F)(F)F)NC(Cc1ccccc1)NS2(=O)=O (stereo not given)	inactive	–
C[C@@H]1CCN(C(=O)[C@H](CCCN=C(N)N)NS(=O)(=O)c2cccc3c2NC[C@H](C)C3)[C@@H](C(=O)O)C1	inactive	–
N[C@H](C(=O)O)c1ccc(O)cc1	inactive	–
CS(=O)(=O)c1ccc([C@@H](O)[C@@H](CF)NC(=O)C(Cl)Cl)cc1	inactive	–
CCCCCCCCCCCCOS(=O)(=O)O	inactive	–
CCOC(=O)c1ccc(O)cc1	inactive	–
Nc1ccc(S(=O)(=O)NC(=O)c2ccccc2)cc1	inactive	–

Compound	Potency	activity change, negative = cytotoxic
CN(C)CCCN1c2ccccc2CCc2ccccc21	inactive	–
O=C1c2c(O)cccc2Cc2cccc(O)c21	inactive	–
O=C1O[C@H]([C@@H](O)CO)C(O)=C1O	inactive	–
CN(C)CCOC(C)(c1ccccc1)c1ccccn1 (stereo not given)	inactive	–
NC(N)=NCCC[C@H](N)C(=O)O	–	8.53% [at 4.84 µM] (inactive)
O=C(O)[C@@H]1CSCN1	inactive	–
C[C@]12CC[C@@H]3c4ccc(O)cc4CC[C@H]3[C@@H]1CCC2=O	inactive	–
COc1ccc(S(=O)(=O)Nc2nnc(CC(C)C)s2)cc1	inactive	–
O=C1NS(=O)(=O)c2ccccc21	inactive	–
C[C@H]1O[C@@H](n2cc(F)c(=O)[nH]c2=O)[C@H](O)[C@@H]1O	inactive	–
CCCCC(CC)COC(=O)c1ccccc1O (stereo not given)	inactive	–
CC1(C)OC(=O)NC1=O	inactive	–
COc1ccc2cc1Oc1cc3c(cc1OC)CC[N+](C)(C)[C@H]3Cc1ccc(cc1)Oc1c(OC)c(OC)cc3c1[C@@H](C2)[N+](C)(C)CC3	inactive	–
O=S(=O)(O)NC1CCCCC1	inactive	–
c1ccc(CN(CC2=NCCN2)c2ccccc2)cc1	inactive	–
CC/C=C(\C(=O)N[C@@H]1C(=O)N2C(C(=O)OCOC(=O)C(C)(C)C)=C(COC(N)=O)CS[C@H]12)c1csc(N)n1	inactive	–
CC1(C)[C@@H]2CC[C@@]1(C)C(=O)C2	inactive	–
O=c1cc[nH]c(=O)[nH]1	inactive	–
CC1=C(/C=C/C(C)=C/C=C/C(C)=C/C(=O)O)C(C)(C)CCC1	inactive	–
Oc1cccc(O)c1	inactive	–
